Our source for the Potency values is PubChem BioAssay (Tox21).

Records with an inconclusive call do not appear. Where a structure was tested more than once in an assay, its records may differ in their call. The source made the active and inactive calls. Unless noted, calls follow the shape of the dose curve; as a rule, active = well fitted curve in the direction sought with a large enough effect in the repeat runs; inconclusive = weak or mixed curves; inactive = no such curve, though single readings can be large; an effect the other way counts as inactive or inconclusive.

Test [1] is described as follows: qHTS assay to identify small molecule antagonists of the thyroid receptor (TR) signaling pathway - cell viability counter screen (AID 743064). Also: nearly all actives have a fitted effect of over 50% in size. A digest of the protocol:
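GH3.TRE-Luc rat pituitary cells carrying a TRE-luciferase reporter were treated with compound plus 1 nM T3 (final) for 23.5 h at 37 °C. Viability was then read in the same wells by CellTiter-Fluor fluorescence after a further 30 min.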

A short description of test [2]: qHTS assay to identify small molecule antagonists of the thyroid receptor (TR) signaling pathway (AID 743065). Also: series mostly up to about 70 µM; nearly all actives have a fitted effect of over 55% in size. In outline: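 GH3.TRE-Luc rat pituitary cells (two TREs driving luciferase) were dosed with compound, then stimulated with 1 nM T3 (final) for 23.5 h at 37 C. ONE-Glo luminescence was the read-out, with CellTiter-Fluor fluorescence as the cytotoxicity counter-screen.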

For test [3], the system named is thyroid hormone receptor (rat, GH3 cells). Kind of test: qHTS assay to identify small molecule agonists of the thyroid receptor (TR) signaling pathway (AID 743066; calls by dose curve). On the technique in general: Quantitative high-throughput screening tests each substance at several concentrations.
In test [4] the target is Estrogen receptor (Homo sapiens) (UniProt P03372). The test can be described thus: qHTS assay to identify small molecule antagonists of the estrogen receptor alpha (ER-alpha) signaling pathway (AID 743069; active = well fitted curve in the direction sought with a large enough effect in the signal ratio in the repeat runs, not every such curve was filed as active; the % refers to the signal ratio). A digest of the protocol: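 Reporter cells (ER-alpha-bla, HEK293 background) are conditioned overnight in stripped-serum medium (2% charcoal-stripped FBS). Compound and 17beta-estradiol exposure runs 18 hr at 37C, 5% CO2.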

A short description of test [5]: qHTS assay to identify small molecule antagonists of the estrogen receptor alpha (ER-alpha) signaling pathway - cell viability counter screen (AID 743074; calls by dose curve;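 also: HEK293 cells carrying ER-alpha-UAS-bla reporter stimulated with 17beta-estradiol; nearly all actives have a fitted effect of over 45% in size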).
For test [6], the target named is Estrogen receptor (Homo sapiens) (UniProt P03372). The test can be described thus: qHTS assay to identify small molecule agonists of the estrogen receptor alpha (ER-alpha) signaling pathway (AID 743075; calls by dose curve;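 also: HEK293 GripTite cells with ER-alpha and UAS-driven beta-lactamase reporter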).
Test [7] shares this target. The test can be described thus: qHTS assay to identify small molecule agonists of the estrogen receptor alpha (ER-alpha) signaling pathway using the BG1 cell line (AID 743079). Also: nearly all actives have a fitted effect of over 20% in size. Also: potency is read from the fitted curve at half-maximal effect.
Test [8] is described as follows: qHTS assay to identify small molecule antagonists of the estrogen receptor alpha (ER-alpha) signaling pathway using the BG1 cell line (AID 743080; calls by dose curve;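 also: BG1 cells stimulated with 17beta-estradiol alongside compound; series mostly up to about 70 µM; nearly all actives have a fitted effect of over 25% in size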). In outline: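 BG1Luc4E2, endogenous ER-alpha, 4xERE-luc; 5 d charcoal-stripped FBS, phenol red free; 24 h plating; cpd + 17beta-estradiol 21.5 h, 37 C/5% CO2; CellTiter-Fluor viability 30 min, then ONE-Glo luciferase 30 min RT.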

Test [9] in a line: qHTS assay to identify small molecule antagonists of the estrogen receptor alpha (ER-alpha) signaling pathway using the BG1 cell line - cell viability counter screen (AID 743081).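 Also: compound given together with 17beta-estradiol as the ER stimulus; series mostly up to about 70 µM; nearly all actives have a fitted effect of over 45% in size.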
In a further test the target is Aromatase (Homo sapiens) (UniProt P11511). The test can be described thus: qHTS assay to identify aromatase inhibitors (AID 743083). Also: series mostly up to about 70 µM; nearly all actives have a fitted effect of over 55% in size.
Test [10] in a line: qHTS assay to identify aromatase inhibitors - cell viability counter screen (AID 743084).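 Also: cells stimulated with testosterone during compound exposure; nearly all actives have a fitted effect of over 55% in size.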
The target of test [11] is Aryl hydrocarbon receptor (Homo sapiens) (UniProt P35869). The test can be described thus: qHTS assay to identify small molecule that activate the aryl hydrocarbon receptor (AhR) signaling pathway (AID 743085). Also: nearly all actives have a fitted effect of over 15% in size. Also: potency is read from the fitted curve at half-maximal effect.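 As to activation: HG2L7.5c1 human HepG2 liver cells with stably integrated DRE-driven firefly reporter; series mostly up to about 70 µM.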 In outline: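 HepG2 cells (HG2L7.5c1) stably carrying a firefly luciferase reporter driven by 20 dioxin responsive elements were exposed to compound for 24 h at 37C after a 5 h settling period; luminescence rise (ONE-Glo) indicated activation.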

Test [12] can be described thus: qHTS assay to identify small molecule that activate the aryl hydrocarbon receptor (AhR) signaling pathway - cell viability counter screen (AID 743086).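 Also: HepG2 liver cells carrying the AhR DRE luciferase reporter; series mostly up to about 70 µM; nearly all actives have a fitted effect of over 45% in size.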 In outline:
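HepG2-AhR-luc (HG2L7.5c1) cells, 4000/well, treated 24 h at 37 C with compound; viability measured as CellTiter-Fluor fluorescence after 30 min in the same wells as the luciferase read.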

Test [13] has as its target Peroxisome proliferator-activated receptor gamma (Homo sapiens) (UniProt P37231). The test can be described thus: qHTS assay to identify small molecule agonists of the peroxisome proliferator-activated receptor gamma (PPARg) signaling pathway (AID 743094; active = well fitted activation curve with a large enough effect in the signal ratio in the repeat runs, not every such curve was filed as active; the % refers to the signal ratio). In outline:
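GeneBLAzer PPARg UAS-bla HEK293H cells carrying a stably integrated beta-lactamase reporter were pre-incubated 5 h at 37C, then exposed to compounds in DMSO for 17 h at 37C; LiveBLAzer B/G FRET substrate was added for 1 h at room temperature and fluorescence read.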

Test [14] can be described thus: qHTS assay for small molecule agonists of the antioxidant response element (ARE) signaling pathway - cell viability counter screen (AID 743203; calls by dose curve; also: nearly all actives have a fitted effect of over 55% in size). In outline: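 CellSensor ARE-bla HepG2 cells, 2,000 per well, rested 5 hrs at 37C/5% CO2, then exposed to compound in DMSO for 16 hrs; viability read as CellTiter-Glo luminescence after 30 min at room temperature, in the reporter wells.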

The nature of test [15]: qHTS assay for small molecule activators of the heat shock response signaling pathway - cell viability counter screen (AID 743209). Also: nearly all actives have a fitted effect of over 50% in size. A digest of the protocol: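 CellSensor HSE-bla HeLa cells, plated overnight at 37 C/5% CO2, were exposed to compounds in DMSO for 5 h at 37 C. Viability was then read in the same wells by CellTiter-Glo luminescence after 30 min at room temperature.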

Aryl hydrocarbon receptor (Homo sapiens), sequence (P35869 whole entry, looked up): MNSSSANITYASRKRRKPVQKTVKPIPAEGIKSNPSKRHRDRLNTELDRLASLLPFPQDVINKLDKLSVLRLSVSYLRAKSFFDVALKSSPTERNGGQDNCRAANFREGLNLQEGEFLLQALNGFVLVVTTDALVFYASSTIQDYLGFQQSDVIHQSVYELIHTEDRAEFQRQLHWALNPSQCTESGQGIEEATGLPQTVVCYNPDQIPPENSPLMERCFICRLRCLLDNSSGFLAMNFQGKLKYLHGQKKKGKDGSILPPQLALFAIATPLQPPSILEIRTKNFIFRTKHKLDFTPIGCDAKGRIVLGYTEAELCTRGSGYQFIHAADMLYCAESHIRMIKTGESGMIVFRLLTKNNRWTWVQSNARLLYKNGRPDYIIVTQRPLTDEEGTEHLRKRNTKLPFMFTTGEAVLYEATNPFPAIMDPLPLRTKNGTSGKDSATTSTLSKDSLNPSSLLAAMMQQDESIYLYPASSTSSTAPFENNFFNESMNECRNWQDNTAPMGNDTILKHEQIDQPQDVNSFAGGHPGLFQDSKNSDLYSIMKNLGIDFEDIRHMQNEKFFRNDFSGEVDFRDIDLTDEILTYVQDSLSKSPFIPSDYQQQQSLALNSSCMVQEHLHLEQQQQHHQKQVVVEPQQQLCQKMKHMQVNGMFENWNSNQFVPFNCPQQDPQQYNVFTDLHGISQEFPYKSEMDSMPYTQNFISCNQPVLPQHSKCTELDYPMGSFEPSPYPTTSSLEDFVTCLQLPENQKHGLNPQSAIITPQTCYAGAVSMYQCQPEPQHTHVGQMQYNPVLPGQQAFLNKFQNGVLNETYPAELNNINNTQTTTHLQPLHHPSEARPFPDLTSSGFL
Peroxisome proliferator-activated receptor gamma (Homo sapiens), sequence (P37231 whole entry, looked up): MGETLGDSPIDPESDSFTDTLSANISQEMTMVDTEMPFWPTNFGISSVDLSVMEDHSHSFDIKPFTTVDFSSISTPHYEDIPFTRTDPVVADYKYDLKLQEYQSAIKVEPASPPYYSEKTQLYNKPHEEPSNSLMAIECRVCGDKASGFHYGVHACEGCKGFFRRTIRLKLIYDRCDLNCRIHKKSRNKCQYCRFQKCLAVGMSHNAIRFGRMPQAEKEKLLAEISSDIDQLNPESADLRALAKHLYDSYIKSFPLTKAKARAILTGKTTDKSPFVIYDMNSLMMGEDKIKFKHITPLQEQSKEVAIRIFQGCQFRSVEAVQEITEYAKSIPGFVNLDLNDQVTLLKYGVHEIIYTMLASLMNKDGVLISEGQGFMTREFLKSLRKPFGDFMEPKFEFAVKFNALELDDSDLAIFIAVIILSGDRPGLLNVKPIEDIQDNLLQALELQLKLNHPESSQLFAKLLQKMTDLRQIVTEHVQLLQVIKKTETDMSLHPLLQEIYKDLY
Estrogen receptor (Homo sapiens), sequence (P03372 whole entry, looked up): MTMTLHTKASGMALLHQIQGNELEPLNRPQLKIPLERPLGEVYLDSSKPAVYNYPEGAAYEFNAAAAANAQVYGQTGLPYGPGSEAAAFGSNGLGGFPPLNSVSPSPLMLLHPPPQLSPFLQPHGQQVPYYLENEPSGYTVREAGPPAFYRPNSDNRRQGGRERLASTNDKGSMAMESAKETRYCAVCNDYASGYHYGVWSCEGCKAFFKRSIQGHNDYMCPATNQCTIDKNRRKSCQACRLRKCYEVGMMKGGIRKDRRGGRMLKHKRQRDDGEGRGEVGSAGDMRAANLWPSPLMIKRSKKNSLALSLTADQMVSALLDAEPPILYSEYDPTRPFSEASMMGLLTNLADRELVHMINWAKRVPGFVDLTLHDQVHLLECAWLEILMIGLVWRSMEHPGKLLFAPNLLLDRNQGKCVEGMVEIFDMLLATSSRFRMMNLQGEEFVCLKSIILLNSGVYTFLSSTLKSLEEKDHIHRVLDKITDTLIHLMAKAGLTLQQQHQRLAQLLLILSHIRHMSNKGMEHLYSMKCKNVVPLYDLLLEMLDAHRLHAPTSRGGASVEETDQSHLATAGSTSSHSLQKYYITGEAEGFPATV
Aromatase (Homo sapiens), sequence (P11511 whole entry, looked up): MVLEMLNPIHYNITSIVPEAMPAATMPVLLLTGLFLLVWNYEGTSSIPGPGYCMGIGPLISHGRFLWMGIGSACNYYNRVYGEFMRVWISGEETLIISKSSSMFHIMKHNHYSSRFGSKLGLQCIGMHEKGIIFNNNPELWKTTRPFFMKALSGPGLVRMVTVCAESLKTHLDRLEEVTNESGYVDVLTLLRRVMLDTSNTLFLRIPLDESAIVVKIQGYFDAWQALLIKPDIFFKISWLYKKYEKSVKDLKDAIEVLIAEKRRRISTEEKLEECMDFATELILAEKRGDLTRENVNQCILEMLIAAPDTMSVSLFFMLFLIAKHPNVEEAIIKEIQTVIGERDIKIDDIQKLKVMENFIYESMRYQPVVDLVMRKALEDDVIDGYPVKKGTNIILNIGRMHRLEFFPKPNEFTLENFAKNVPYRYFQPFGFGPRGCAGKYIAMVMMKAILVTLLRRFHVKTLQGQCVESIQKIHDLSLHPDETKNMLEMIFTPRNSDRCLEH

As to `O=C1c2ccccc2CN2C(=O)c3ccccc3CN12`, the Potency entry in test [1], in test [2], in test [3], in test [4], in [5] and in test [6] was “inactive” throughout. The Potency entry (in test [7]; in test [8]; in test [9]; with Aromatase (Homo sapiens); in [10]; in test [11]) was “inactive” each time. Also, the Potency result in test [12] and in [13] was “inactive” each time.
`CCCCCCCCCCCCCCCC(=O)OC[C@H](COP(=O)([O-])OCC[N+](C)(C)C)OC(=O)CCCCCCCCCCCCCCC`: the Potency entry in [1], in test [2], in [3], in [4], in test [5] and in test [6] was “inactive” in each case. The Potency result (in test [7]; in test [8]; in test [9]; with Aromatase (Homo sapiens); in [10]; in [11]) was “inactive” each time.
As to `O=C1c2c(O)cccc2[C@H]([C@@H]2O[C@H](CO)[C@@H](O)[C@H](O)[C@H]2O)c2cc(CO)cc(O)c21`, the Potency result in test [1], in test [2], in test [3], in test [4], in test [5] and in test [6] was “inactive” each time. In addition, the Potency entry (in test [8]; in [9]; with Aromatase (Homo sapiens); in [10]; in test [11]; in test [12]) was “inactive” in each case. In addition, the Potency entry in test [13] was “inactive”. The Potency in test [7] is 13.3 µM (active) and inactive.
With `O=C(O)COc1ccccc1/C=N/NC(=O)c1ccncc1`, the Potency result in test [1], in test [2], in test [3], in test [4], in [5] and in test [6] was “inactive” each time. Besides, the Potency entry (in [7]; in test [8]; in test [9]; with Aromatase (Homo sapiens); in test [10]) was “inactive” in each case.
As to `Nc1cc(Cl)c(NC2=NCCN2)c(Cl)c1`, the Potency result in [1], in test [2], in [3], in test [4], in [5] and in [6] was “inactive” each time. In addition, the Potency result (in test [7]; in [8]; in [9]; with Aromatase (Homo sapiens); in test [10]; in [11]) was “inactive” each time. The Potency result in test [12] and in test [13] was “inactive” throughout.
For `COC(=O)[C@H]1[C@H]2C[C@H]3c4[nH]c5ccccc5c4CCN3C[C@H]2CC[C@@H]1O`, the Potency entry in [1], in test [2], in test [3], in test [4], in [5] and in [6] was “inactive” in each case. Further, the Potency result (in test [7]; in test [8]; in [9]; with Aromatase (Homo sapiens); in test [10]) was “inactive” in each case. In [11], the Potency is 18.8 µM (active).
In the case of `NCC(O)CC(=O)O` (stereo not drawn), the Potency entry in [1], in test [2], in test [3], in test [4], in test [5] and in [6] was “inactive” throughout. For the same compound, the Potency entry (in test [8]; in test [9]; with Aromatase (Homo sapiens); in [10]; in test [12]; in [13]) was “inactive” throughout. Also, in [7], the Potency was 16.8 µM (active).
As to `O=C(O)/C=C/C(=O)Nc1ccc(S(=O)(=O)Nc2nccs2)cc1`, the Potency entry in [1], in test [2], in [3], in test [4], in [5] and in [6] was “inactive” each time. Besides, the Potency result (in [7]; in test [8]; in test [9]; in the test with Aromatase (Homo sapiens); in test [10]; in test [11]) was “inactive” throughout. Further, the Potency result in test [12] and in [13] was “inactive” throughout.
For the compound `CS(=O)(=O)c1ccc([C@@H](O)[C@@H](COC(=O)CN)NC(=O)C(Cl)Cl)cc1`, the Potency entry in test [1], in [2], in test [3], in test [4], in [5] and in test [6] was “inactive” throughout. Besides, the Potency entry (in [7]; in test [8]; in [9]; in the test with Aromatase (Homo sapiens); in test [10]; in test [11]) was “inactive” throughout. In addition, the Potency entry in [12] and in test [13] was “inactive” each time.
`CC1=C(/C=C/C(C)=C/C=C/C(C)=C/C=C/C=C(C)/C=C/C=C(C)/C=C/C2=C(C)CCCC2(C)C)C(C)(C)CCC1`: the Potency result in test [1], in test [2], in test [3], in [4], in test [5] and in test [6] was “inactive” throughout. Also, the Potency entry (in [7]; in test [8]; in [9]; with Aromatase (Homo sapiens); in [10]; in test [11]) was “inactive” in each case. In addition, the Potency entry in test [12] and in test [13] was “inactive” each time.
With `O=C(N[C@H](CO)[C@H](O)c1ccc([N+](=O)[O-])cc1)C(Cl)Cl`, the Potency result in test [1], in [2], in test [3], in test [4], in test [5] and in [6] was “inactive” each time. The Potency result (in test [7]; in test [8]; in test [9]; with Aromatase (Homo sapiens); in [10]; in [11]) was “inactive” each time. In addition, the Potency entry in test [13], in test [14] and in test [15] was “inactive” each time.
With `C=CCN1C(=O)C(CC(C)C)NC1=S` (stereo not drawn), the Potency entry in test [1], in [2], in test [3], in [4], in test [5] and in [6] was “inactive” each time. In addition, the Potency entry (in test [7]; in [8]; in [9]; with Aromatase (Homo sapiens); in [10]; in [11]) was “inactive” in each case. In addition, the Potency result in test [12] and in test [13] was “inactive” throughout.
For the compound `CN(Cc1ccccc1)Cc1ccccc1`, the Potency entry in test [1], in [2], in [3], in test [4], in test [5] and in [6] was “inactive” in each case. Further, the Potency result (in [7]; in [8]; in test [9]; with Aromatase (Homo sapiens); in test [10]; in test [12]) was “inactive” in each case. Further, the Potency result in test [13] was “inactive”.
Consider `CC(=O)NC[C@H]1CN(c2ccc(N3CCOCC3)c(F)c2)C(=O)O1`, for which the Potency entry in [1], in [2], in [3], in test [4], in test [5] and in test [6] was “inactive” each time. Further, the Potency result (in test [8]; in test [9]; in the test with Aromatase (Homo sapiens); in [10]; in [11]; in test [12]) was “inactive” in each case. Moreover, the Potency entry in [13] was “inactive”. The Potency in test [7] is 13.3 µM (active).
For the compound `NCCO/C=C/[C@H](N)C(=O)O`, the Potency entry in [1], in [2], in [3], in test [4], in test [5] and in test [6] was “inactive” each time. Besides, the Potency entry (in test [8]; in test [9]; with Aromatase (Homo sapiens); in [10]; in [12]) was “inactive” throughout. Also, the Potency in [7] is 26.6 µM (active).
For the compound `CCC(=O)OC(OP(=O)(CCCCc1ccccc1)CC(=O)N1C[C@H](C2CCCCC2)C[C@H]1C(=O)O)C(C)C` (stereo partly drawn), the Potency entry in test [1], in test [2], in test [3], in test [4], in [5] and in test [6] was “inactive” in each case. Further, the Potency result (in test [7]; in test [8]; in test [9]; in the test with Aromatase (Homo sapiens); in [10]; in test [12]) was “inactive” in each case. Moreover, in test [13], the Potency entry was “inactive”.
